From PubChem BioAssay AID588442 (The Scripps Research Institute Molecular Screening Center, 2011)
Entries with a potency or affinity are not part of this list. More than one record can exist for a structure, and the calls need not agree. Activity calls are given as the source filed them.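 How the source made its calls: active means EC50 of 10 µM or lower; inactive means EC50 above 10 µM or not measured.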

Assay: optical interference in Abeta FP readout, dose response, artefact control for IDE activator project, biochemical, fluorescence polarization (AID 588442)
Settings: FP artifact counterscreen, fluorescein-Abeta, no enzyme activity

SMILES	EC50
C#CCOCCOCCOCCNc1nc(N2CCN(C(=O)CCCCCCCCCCNC(=O)Cn3cc(C[C@@H](C)O)nn3)CC2)nc(N2CCN(C(=O)CCCCCCCCCCNC(=O)[C@H](CCCN=C(N)N)n3cc(C[C@@H](C)CC)nn3)CC2)n1	> 55.9 µM (inactive)
C#CCOCCOCCOCCNc1nc(N2CCN(C(=O)CCCCCCCCCCNC(=O)[C@H](CO)n3cc(CCCSC)nn3)CC2)nc(N2CCN(C(=O)CCCCCCCCCCNC(=O)[C@H](CCCCN)n3cc(CCO)nn3)CC2)n1	> 55.9 µM (inactive)
C[n+]1c2cc(N)ccc2cc2ccc(N)cc21	0.576 µM (active)
C#CCOCCOCCOCCNc1nc(N2CCN(C(=O)CCCCCCCCCCNC(=O)[C@H](CCCCN)n3cc(CCO)nn3)CC2)nc(N2CCN(C(=O)CCCCCCCCCCNC(=O)[C@H](CCCN=C(N)N)n3cc(C[C@@H](C)CC)nn3)CC2)n1	> 55.9 µM (inactive)
C#CCOCCOCCOCCNc1nc(N2CCN(C(=O)CCCCCCCCCCNC(=O)[C@H]([C@@H](C)CC)n3cc(CCCCCN)nn3)CC2)nc(N2CCN(C(=O)CCCCCCCCCCNC(=O)[C@H]([C@@H](C)CC)n3cc(CCCCN=C(N)N)nn3)CC2)n1	> 55.9 µM (inactive)
C#CCOCCOCCOCCNc1nc(N2CCN(C(=O)CCCCCCCCCCNC(=O)[C@H]([C@@H](C)CC)n3cc(CCCCN=C(N)N)nn3)CC2)nc(N2CCN(C(=O)CCCCCCCCCCNC(=O)[C@@H]([C@H](C)O)n3cc(C)nn3)CC2)n1	> 54.7 µM (inactive)
C#CCOCCOCCOCCNc1nc(N2CCN(C(=O)CCCCCCCCCCNC(=O)Cn3cc(CCCCCN)nn3)CC2)nc(N2CCN(C(=O)CCCCCCCCCCNC(=O)[C@H](CO)n3cc(CCCSC)nn3)CC2)n1	> 54.7 µM (inactive)
C#CCOCCOCCOCCNc1nc(N2CCN(C(=O)CCCCCCCCCCNC(=O)[C@@H](CCSC)n3cc(CCO)nn3)CC2)nc(N2CCN(C(=O)CCCCCCCCCCNC(=O)[C@H](CO)n3cc(CCCCCN)nn3)CC2)n1	> 56 µM (inactive)
C#CCOCCOCCOCCNc1nc(N2CCN(C(=O)CCCCCCCCCCNC(=O)Cn3cc(CCCCCN)nn3)CC2)nc(N2CCN(C(=O)CCCCCCCCCCNC(=O)[C@H]([C@@H](C)CC)n3cc(CCCCCN)nn3)CC2)n1	> 55.9 µM (inactive)
C#CCOCCOCCOCCNc1nc(N2CCN(C(=O)CCCCCCCCCCNC(=O)Cn3cc(CCCCCN)nn3)CC2)nc(N2CCN(C(=O)CCCCCCCCCCNC(=O)Cn3cc(C[C@@H](C)O)nn3)CC2)n1	> 54.7 µM (inactive)
